Data reported in PubChem BioAssay (NCI).
About 83,000 compounds went through this panel and 20% of them were active in at least one assay; those are over-represented in the sample as a whole.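 Compound tested at a single concentration for 48 hours in 96-well plates; a percent growth value below 10 was scored as active.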 Values without a mark were called inactive. Activity calls are given as the source filed them.

What was measured:
Assay in all cases: NCI-60 one-dose screen, 48 h (100 = growth as untreated, 0 = no growth, -100 = all killed)
Conditions in all cases: 10 µM unless noted
T-47D breast = test system: T-47D breast
BT-549 breast = test system: BT-549 breast
MDA-MB-435 melanoma = test system: MDA-MB-435 melanoma
SW-620 colon = test system: SW-620 colon
MCF7 breast = test system: MCF7 breast
HCT-116 colon = test system: HCT-116 colon
HCC-2998 colon = test system: HCC-2998 colon
KM12 colon = test system: KM12 colon

SMILES	growth (T-47D breast)	growth (BT-549 breast)	growth (MDA-MB-435 melanoma)	growth (SW-620 colon)	growth (MCF7 breast)	growth (HCT-116 colon)	growth (HCC-2998 colon)	growth (KM12 colon)
CCOc1ccccc1-n1c(CN2CCN(C(=O)COc3ccc(CNCCCCCCN4C5CCCC4CC(OC(=O)Nc4cc(C)ccc4OC)C5)cc3)CC2)nc2ccccc2c1=O (centres undefined)	-66.8% (active)	-90.8% (active)	-97% (active)	-86.8% (active)	-78.3% (active)	-91.5% (active)	-87.7% (active)	-87.2% (active)
O=C(Nc1cccc(Oc2nnc(Cl)c3ccccc23)c1)Nc1ccc(Cl)c(C(F)(F)F)c1	-24.6% (active)	-37.2% (active)	-78.4% (active)	-62.9% (active)	-35.6% (active)	-71.6% (active)	-86.5% (active)	-60.1% (active)
COc1cccc(-c2nn(-c3ccccc3)cc2-c2ccnc(NCCCNC(=O)c3ccccc3)c2)c1	4.22% (active)	14%	5.43% (active)	39.7%	33.4%	36%	52.3%	33.6%
Cc1ccc(Cc2cnc(NC(=O)c3ccc4noc(-c5ccccc5)c4c3)s2)cc1	78.7%	99.6%	85.8%	89.1%	69.8%	86.7%	99.7%	91.3%
COc1ccc(NC(=O)c2nc(-c3cc(OC)c(OC)c(OC)c3)n(-c3cccc4ccccc34)n2)cc1OC	50.3%	46.3%	47.4%	61.5%	26.2%	25.9%	47.4%	41.3%
CCN(CC)CCCCCCNc1cc(OC)c(Cl)c2cccnc12	81.4%	93.5%	14.7%	81.2%	66.7%	70.8%	82.1%	76.9%
C=CC(=O)Nc1cccc(Oc2nccc(Nc3nnc(C4CC4)s3)n2)c1	95%	101%	99.5%	93.3%	82%	101%	102%	97.5%
COc1cc(C2CC(=O)Nc3c2c(C)nn3-c2nc3ccccc3[nH]2)cc2c1OCC(=O)N2 (centres undefined)	83.6%	65.9%	48.5%	52.4%	56.9%	107%	103%	70.8%
COc1cc(C2CC(=O)Nc3c2c(C)nn3-c2nc3ccccc3[nH]2)c(OC)c(OC)c1OC (centres undefined)	40.8%	52.7%	-36.4% (active)	26.7%	25.4%	23.5%	95.2%	35.1%
CCOC(=O)C/C(C)=N\NC(=O)c1ccncc1	92.1%	97.8%	91.7%	107%	93.2%	89.3%	98.7%	107%
CCN(CC)c1ccc2nc3c4ccccc4c(=NC(=O)c4ccccc4-c4c5ccc(N(CC)CC)cc5[o+]c5cc(N(CC)CC)ccc45)cc-3oc2c1	63.6%	60.1%	-86.2% (active)	-38.7% (active)	-87.6% (active)	-26.8% (active)	15.9%	-3% (active)
NS(=O)(=O)c1cnccc1Oc1cccc2cccnc12	109%	93.3%	108%	106%	93.4%	97%	95.9%	107%
Cc1ccc(S(=O)(=O)Oc2cc(OS(=O)(=O)c3ccc(C)cc3)cc(OS(=O)(=O)c3ccc(C)cc3)c2)cc1	97.8%	118%	96.2%	92.2%	104%	103%	139%	123%
COC(=O)[C@H](CSC)N(C)C(=O)[C@@H]1CSSC[C@@H](NC(=O)c2nc3ccccc3cc2O)C(=O)NCC(=O)N1C	33.8%	111%	70%	74.2%	79.4%	71.7%	98.8%	50.6%
Cc1ccc2nc(NC(=O)CSc3nc(Nc4ccc([N+](=O)[O-])cc4)c(C#N)c(-c4ccccc4)n3)sc2c1	-58.4% (active)	91.1%	107%	105%	87.1%	89.5%	102%	101%
CC(=O)c1nc(Nc2ccc(C)cc2)sc1C	85.6%	87.1%	103%	97.4%	87.3%	90.9%	101%	98.6%
O=C(c1ccccc1)c1c(/C=C/c2ccccc2)nc2ccccc2c1/C=C/c1ccc(Br)cc1	95.4%	111%	99.7%	98.3%	82.7%	87.8%	115%	98.7%
CN1C(=O)N(C)C2C1NN=c1s/c(=C\c3ccccc3)c(=O)n12 (centres undefined)	37.9%	55.5%	-26.1% (active)	21.7%	15.4%	22.5%	82.5%	23.3%
O=C(O)C1CCC(=O)N1C(=O)OCc1ccccc1 (centres undefined)	108%	112%	91.3%	101%	91.6%	107%	104%	115%
FC(F)(F)c1cc(Nc2ccc3cc(OCCCN4CCOCC4)ccc3n2)ccc1Cl	26%	87.9%	35%	-13.7% (active)	6.85% (active)	14.5%	-18.5% (active)	16.7%
CCc1ccccc1-n1c(-c2ccc(Cl)cc2)cc(-c2ccc(Cl)cc2)c(C#N)c1=O	78.6%	93.7%	82.8%	88.9%	61.7%	69.8%	101%	82.9%
O=C(NCCCNc1cc(-c2cn(-c3ccccc3)nc2-c2cccc(O)c2)ccn1)c1ccc(F)cc1	-10.8% (active)	-6.04% (active)	-67.7% (active)	5.38% (active)	13.7%	10.8%	-60% (active)	12%
CC(=O)OC1CCC2(C)C(=CC3C4CCC(=O)C4(C)CCC32)C1 (centres undefined)	105%	95.9%	116%	104%	97.6%	100%	102%	107%
COC(=O)c1ccc(CSc2nnc(-c3c(C)nc4ccc(C)cn34)o2)cc1	89.4%	100%	102%	108%	85.9%	99.3%	87%	110%
O=C(COc1ccc(/C=C2\Oc3ccccc3C2=O)cc1)Nc1nc2c(s1)CCCC2	87%	-13.9% (active)	24.4%	65.5%	82.5%	75.5%	99.6%	-75% (active)
COc1ccc2oc3c(C)c4c(c(C)c3c2c1)C(=O)N(Cc1ccccc1)C4=O	95%	96.1%	99.2%	78.3%	95.5%	65.5%	102%	97.4%
Cc1ccc2nc(NC(=O)CSc3nc(-c4ccccc4)c(C#N)c(=O)n3Cc3ccccc3)sc2c1	-80.8% (active)	89.3%	45.7%	87.4%	86.2%	95.9%	118%	90.6%
COc1cc(C(=O)c2cc(C)c3[nH]c4ccc(Cl)cc4c3c2C)cc(OC)c1OC	70.4%	14.4%	-21.7% (active)	25.7%	13.9%	3.67% (active)	14.2%	-5.01% (active)
